In paper PMC11062922 (Nature Chemical Biology, 2023):
Read-outs that look alike come from different tables or passages of the source.

Tests used:
Design in all cases: species or system human, MV4-11 + K-562 + COLO205 + SK-N-BE2 + OVCAR-8
AURKA = settings: read-out: apparent Kd, n = 1
BCR = settings: read-out: apparent Kd, n = 1
MAPK10 = settings: read-out: apparent Kd; compound concentrations:100 nM and 1000 nM (sheet 'Samples'); n = 1
MAPK9 = settings: read-out: apparent Kd, n = 1
PRKAG2 = settings: read-out: apparent Kd, n = 1
STK16 = settings: read-out: apparent Kd, n = 1
STK4 = settings: read-out: apparent Kd, n = 1
TNK1 = settings: read-out: apparent Kd, n = 1
TNK2 = settings: read-out: apparent Kd, n = 1
CAMKK2 = settings: read-out: apparent Kd, n = 1
CHEK1 = settings: read-out: apparent Kd, n = 1
EPHA4 = settings: read-out: apparent Kd, n = 1
EPHA5 = settings: read-out: apparent Kd, n = 1
EPHB2 = settings: read-out: apparent Kd, n = 1
EPHB4 = settings: read-out: apparent Kd, n = 1
MARK3 = settings: read-out: apparent Kd, compound concentrations: 100 nM and 1000 nM (sheet 'Samples'), n = 1
PRKACA = settings: read-out: apparent Kd, n = 1
PRKACB = settings: read-out: apparent Kd, compound concentrations: 100 nM and 1000 nM (sheet 'Samples'), n = 1
CSNK1D = settings: read-out: apparent Kd, n = 1
CDK16 = settings: read-out: apparent Kd; compound concentrations: 100 nM and 1000 nM (sheet 'Samples'), CATDS: 4.4691246534882996E-3; n = 1
[1] = compound concentrations:100 nM and 1000 nM (sheet 'Samples')

Structure (SMILES): CNC(=O)c1ccccc1Nc1nc(Nc2ccc(N3CCOCC3)cc2)ncc1Cl.Cl [GSK1576028A]
- potency estimated from few doses (AURKA; [1]): 11 nM
- potency estimated from few doses (BCR; [1]): 781 nM
- potency estimated from few doses (MAPK10): 60.1 nM
- potency estimated from few doses (MAPK9; [1]): 220 nM
- potency estimated from few doses (PRKAG2; [1]): 587 nM
- potency estimated from few doses (STK16; [1]): 1770 nM
- potency estimated from few doses (STK4; [1]): 675 nM
- potency estimated from few doses (TNK1; [1]): 7.93 nM
- potency estimated from few doses (TNK2; [1]): 731 nM

Structure (SMILES): O=C1N=C(NCCc2ccc(Cl)cc2)S/C1=C\c1ccc2ncccc2c1 [RO4498479-000]
- potency estimated from few doses (AURKA; compound concentrations: 100 nM and 1000 nM (sheet 'Samples'), CATDS: 1.0602350822893101E-2): 486 nM
- potency estimated from few doses (BCR; compound concentrations: 100 nM and 1000 nM (sheet 'Samples'), CATDS: 1.6408594866795901E-2): 215 nM
- potency estimated from few doses (CAMKK2; compound concentrations: 100 nM and 1000 nM (sheet 'Samples'), CATDS: 9.9016852028132405E-3): 568 nM
- potency estimated from few doses (CHEK1; compound concentrations: 100 nM and 1000 nM (sheet 'Samples'), CATDS: 7.8682297996918397E-3): 1070 nM
- potency estimated from few doses (EPHA4; compound concentrations: 100 nM and 1000 nM (sheet 'Samples'), CATDS: 1.4543255052935199E-2): 263 nM
- potency estimated from few doses (EPHA5; compound concentrations: 100 nM and 1000 nM (sheet 'Samples'), CATDS: 2.0414571032165901E-2): 153 nM
- potency estimated from few doses (EPHB2; compound concentrations: 100 nM and 1000 nM (sheet 'Samples'), CATDS: 1.7636169639023699E-2): 191 nM
- potency estimated from few doses (EPHB4; compound concentrations: 100 nM and 1000 nM (sheet 'Samples'), CATDS: 2.15431657098582E-2): 141 nM
- potency estimated from few doses (MARK3; CATDS: 8.4864305198955707E-3): 848 nM
- potency estimated from few doses (PRKACA; compound concentrations: 100 nM and 1000 nM (sheet 'Samples'), CATDS: 8.4640851007318392E-3): 854 nM
- potency estimated from few doses (PRKACB; CATDS: 9.3487346254019794E-3): 654 nM
- potency estimated from few doses (PRKAG2; compound concentrations: 100 nM and 1000 nM (sheet 'Samples'), CATDS: 1.04447346657642E-2): 503 nM
- potency estimated from few doses (TNK1; compound concentrations: 100 nM and 1000 nM (sheet 'Samples'), CATDS: 1.8006750719606699E-2): 185 nM
- potency estimated from few doses (TNK2; compound concentrations: 100 nM and 1000 nM (sheet 'Samples'), CATDS: 1.88242032678454E-2): 173 nM

Structure (SMILES): Cc1ccc2c(-c3ccncc3)c(-c3ccc(F)cc3)nn2c1.Cl [GW461484A]
- potency estimated from few doses (BCR; [1]): 545 nM
- potency estimated from few doses (CAMKK2; [1]): 1180 nM
- potency estimated from few doses (CHEK1; [1]): 1870 nM
- potency estimated from few doses (CSNK1D; [1]): 125 nM
- potency estimated from few doses (EPHA4; [1]): 550 nM
- potency estimated from few doses (EPHA5; [1]): 429 nM
- potency estimated from few doses (EPHB2; [1]): 341 nM
- potency estimated from few doses (EPHB4; [1]): 275 nM
- potency estimated from few doses (PRKACA; [1]): 1900 nM
- potency estimated from few doses (PRKAG2; [1]): 417 nM
- potency estimated from few doses (TNK1; [1]): 280 nM
- potency estimated from few doses (TNK2; [1]): 328 nM

Structure (SMILES): Cn1ncc2c(N)ncnc21 [SKF-18267]
- potency estimated from few doses (AURKA; compound concentrations: 100 nM and 1000 nM (sheet 'Samples'), CATDS: 5.9187216005476898E-3): 594 nM
- potency estimated from few doses (BCR; compound concentrations: 100 nM and 1000 nM (sheet 'Samples'), CATDS: 5.2917709527679404E-3): 729 nM
- potency estimated from few doses (CAMKK2; compound concentrations: 100 nM and 1000 nM (sheet 'Samples'), CATDS: 4.5998229458051997E-3): 967 nM
- potency estimated from few doses (CDK16): 1030 nM
- potency estimated from few doses (CHEK1; compound concentrations: 100 nM and 1000 nM (sheet 'Samples'), CATDS: 3.5654135420005399E-3): 1830 nM
- potency estimated from few doses (CSNK1D; compound concentrations: 100 nM and 1000 nM (sheet 'Samples'), CATDS: 5.3650887558765398E-3): 710 nM
- potency estimated from few doses (EPHA4; compound concentrations: 100 nM and 1000 nM (sheet 'Samples'), CATDS: 3.9748200426908999E-3): 1360 nM
- potency estimated from few doses (EPHA5; compound concentrations: 100 nM and 1000 nM (sheet 'Samples'), CATDS: 5.0507447831964402E-3): 798 nM
- potency estimated from few doses (EPHB2; compound concentrations: 100 nM and 1000 nM (sheet 'Samples'), CATDS: 4.50420726302921E-3): 1010 nM
- potency estimated from few doses (EPHB4; compound concentrations: 100 nM and 1000 nM (sheet 'Samples'), CATDS: 5.4338505062104699E-3): 694 nM
- potency estimated from few doses (MAPK9; compound concentrations: 100 nM and 1000 nM (sheet 'Samples'), CATDS: 4.8352586021379899E-3): 871 nM
- potency estimated from few doses (MARK3; CATDS: 3.4367127016050499E-3): 2060 nM
- potency estimated from few doses (PRKACA; compound concentrations: 100 nM and 1000 nM (sheet 'Samples'), CATDS: 3.8266361716822101E-3): 1500 nM
- potency estimated from few doses (PRKACB; CATDS: 4.8946075790836903E-3): 850 nM
- potency estimated from few doses (PRKAG2; compound concentrations: 100 nM and 1000 nM (sheet 'Samples'), CATDS: 6.26452346247391E-3): 539 nM
- potency estimated from few doses (STK16; compound concentrations: 100 nM and 1000 nM (sheet 'Samples'), CATDS: 4.0331507933998702E-3): 1310 nM
- potency estimated from few doses (STK4; compound concentrations: 100 nM and 1000 nM (sheet 'Samples'), CATDS: 4.4233826553232904E-3): 1050 nM
- potency estimated from few doses (TNK1; compound concentrations: 100 nM and 1000 nM (sheet 'Samples'), CATDS: 5.3510619534007497E-3): 714 nM
- potency estimated from few doses (TNK2; compound concentrations: 100 nM and 1000 nM (sheet 'Samples'), CATDS: 5.8659667131667897E-3): 604 nM
